Measurements: the supplement of paper PMC6607015
Where a name gives a salt, the structure may show the parent alone.

Columns and labels:
Settings in all cases: compound concentration in added solution (µM; 5 µl added to 20 µl cells): 10; 18 h
[1] = tested on: A431; assay: LBPA endosome anti-LBPA integrated intensity (sum per cell), Z-score; higher = more LBPA staining
Outline: (§1)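 Each value is a Z-score normalised in AcuityXpress from per-cell integrated LBPA or filipin intensity, taken over the whole cell or within LBPA endosomes. Duplicate 384-well imaging plates held 5 µl of 10 µM compound solution, onto which 3,500 HeLa MZ or A431 cells in 20 µl were seeded per well. After 18 h the cells were fixed in 4% PFA, stained with 6C4 anti-LBPA antibody, filipin, propidium iodide and CellTracker green, imaged four times per well at 20× and segmented in MetaXpress.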

[2] = tested on: HeLa MZ; assay: as above
Outline: as §1

[3] = tested on: A431; assay: whole-cell filipin (free cholesterol) integrated intensity, Z-score; higher = more cholesterol staining
Outline: as §1

[4] = tested on: HeLa MZ; assay: as above
Outline: as §1

[5] = tested on: A431; assay: filipin (cholesterol) integrated intensity within LBPA endosomes, Z-score; higher = more cholesterol in LBPA endosomes
Outline: as §1

[6] = tested on: HeLa MZ; assay: as above
Outline: as §1

SMILES	LBPA endosome anti-LBPA integrated intensity (z-score) [1]	LBPA endosome anti-LBPA integrated intensity (z-score) [2]	whole-cell filipin (z-score) [3]	whole-cell filipin (z-score) [4]	filipin (z-score) [5]	filipin (z-score) [6]
Oc1ccc(OCc2ccccc2)cc1 [Monobenzone]	-0.343	2.16	2.23	2.56	-0.548	-0.736
CCC1(C)CC(=O)NC1=O (stereo not drawn) [Ethosuximide]	-0.426	-0.83	-0.448	-0.207	-0.393	-0.464
CC(C)(C)NC[C@@H](O)COc1cccc2c1CCCC2=O [(+) -Levobunolol hydrochloride]	-0.326	1.33	-0.176	-0.0312	-0.353	0.0482
CCOc1ccc(NC(C)=O)cc1 [Phenacetin]	-0.594	-0.322	-0.814	-0.392	-0.555	-0.582
CN(C)C/C=C(/c1ccc(Br)cc1)c1cccnc1 [Zimelidine dihydrochloride monohydrate]	-0.281	0.0916	-0.265	-0.387	0.179	0.387
C[C@@](Cc1ccc(O)c(O)c1)(NN)C(=O)O [Carbidopa]	-0.613	-0.537	-0.771	-0.705	-0.551	-0.634
CC(C)/N=c1\cc2n(-c3ccc(Cl)cc3)c3ccccc3nc-2cc1Nc1ccc(Cl)cc1 [Clofazimine]	1.95	1.42	-0.119	-1.15	0.416	-0.0158
CC[N+](C)(CC)CCC[n+]1c(-c2ccccc2)c2cc(N)ccc2c2ccc(N)cc21 [Propidium iodide]	-0.615	-1.77	-0.548	-0.836	-0.56	-0.527
COc1ccc(CCN(C)CCCC(C#N)(c2ccc(OC)c(OC)c2)C(C)C)cc1OC (stereo not drawn) [Verapamil hydrochloride]	2.51	2.93	2.24	0.413	2.46	1.49
CC(=O)c1ccc(S(=O)(=O)NC(=O)NC2CCCCC2)cc1 [Acetohexamide]	-0.506	-0.393	-0.763	-0.947	-0.604	-0.673
Cc1c(N(C)CS(=O)(=O)O)c(=O)n(-c2ccccc2)n1C [Dipyrone]	-0.646	-1.3	-0.336	-0.214	-0.539	-0.551
Clc1ccc(C(c2ccccc2Cl)C(Cl)Cl)cc1 (stereo not drawn) [Mitotane]	-0.586	-1.29	-0.251	-0.167	-0.511	-0.815
CC[C@H]1OC(=O)[C@H](C)[C@@H](O[C@H]2C[C@@](C)(OC)[C@@H](O)[C@H](C)O2)[C@H](C)[C@@H](O[C@@H]2O[C@H](C)C[C@H](N(C)C)[C@H]2O)[C@](C)(O)C[C@@H](C)CN(C)[C@H](C)[C@@H](O)[C@]1(C)O [Azithromycin]	4.39	1.79	0.331	0.115	1.25	1.45
O=C1NCC2(CCN(CCc3ccccc3)CC2)O1 [Fenspiride hydrochloride]	-0.609	-0.156	-1.07	-0.91	-0.575	-0.493
NC(=O)NC1NC(=O)NC1=O (stereo not drawn) [Allantoin]	-0.71	-1.01	-1.02	-0.573	-0.456	-0.604
O=C(O)c1cccnc1Nc1cccc(C(F)(F)F)c1 [Niflumic acid]	-0.414	-0.666	-0.705	-0.278	-0.444	-0.519
COc1cc2nc(N(C)CCCNC(=O)C3CCCO3)nc(N)c2cc1OC (stereo not drawn) [Alfuzosin hydrochloride]	1.37	1.11	-0.35	-0.351	0.00526	0.128
C=CCOc1ccccc1OCC(O)CNC(C)C (stereo not drawn) [Oxprenolol hydrochloride]	-0.0805	0.635	0.289	0.262	-0.232	-0.267
CCOC(=O)OC(C)OC(=O)[C@@H]1N2C(=O)[C@@H](NC(=O)[C@H](N)c3ccccc3)[C@H]2SC1(C)C (stereo partly drawn) [Bacampicillin hydrochloride]	-0.503	-1.29	-0.749	-0.787	-0.467	-0.528
c1ccc2c(CC3=NCCN3)cccc2c1 [Naphazoline hydrochloride]	-0.505	0.993	-0.75	0.085	-0.523	0.0798
COCCOC(=O)C1=C(C)NC(C)=C(C(=O)OC/C=C/c2ccccc2)C1c1cccc([N+](=O)[O-])c1 (stereo not drawn) [Cilnidipine]	0.601	0.589	1.38	-0.377	0.591	0.579
CCOC(=O)n1ccn(C)c1=S [Carbimazole]	-0.395	0.106	-0.405	-0.308	-0.513	-0.531
Nc1cc(-c2ccncc2)c[nH]c1=O [Amrinone]	-0.468	-0.737	-0.578	-0.805	-0.461	-0.541
CC(C)(O/N=C(\C(=O)N[C@@H]1C(=O)N2C(C(=O)[O-])=C(C[n+]3ccccc3)CS[C@H]12)c1csc(N)n1)C(=O)O [Ceftazidime pentahydrate]	-0.536	-0.783	-0.451	-0.099	-0.531	-0.437

SMILES	LBPA endosome anti-LBPA integrated intensity (z-score) [1]	LBPA endosome anti-LBPA integrated intensity (z-score) [2]	whole-cell filipin (z-score) [3]	whole-cell filipin (z-score) [4]	filipin (z-score) [5]	filipin (z-score) [6]
CC1CCc2cc(F)cc3c(=O)c(C(=O)O)cn1c23 (stereo not drawn) [Flumequine]	-0.63	-0.763	-0.836	-0.225	-0.543	-0.72
CCOc1cc(CC(=O)N[C@@H](CC(C)C)c2ccccc2N2CCCCC2)ccc1C(=O)O [Repaglinide]	-0.598	-1.05	0.149	0.153	-0.42	-0.591
CN1CCN(c2c(F)cc3c(=O)c(C(=O)O)cn4c3c2SCC4)CC1 [Rufloxacin]	-0.614	-0.736	0.0183	-0.289	-0.534	-0.17
O=C(O)c1cccnc1 [Niacin]	-0.578	-1.61	-0.557	-0.648	-0.464	-0.617
Cc1ccc(-c2ncc(Cl)cc2-c2ccc(S(C)(=O)=O)cc2)cn1 [Etoricoxib]	-0.471	-1.03	-0.752	-0.603	-0.543	-0.516
CN1CCOC(c2ccccc2)c2ccccc2C1 (stereo not drawn) [Nefopam hydrochloride]	-0.544	-0.0559	-0.752	-0.617	-0.509	-0.197
Clc1cc(Cl)c(OCC#CI)cc1Cl [Haloprogin]	-0.472	-1.16	-0.945	-0.949	-0.529	-0.714
COc1ccc2[nH]cc(CCNC(C)=O)c2c1 [Melatonin]	-0.518	0.193	-0.621	-0.435	-0.528	-0.543
C#C[C@]1(O)CC[C@H]2[C@@H]3CCC4=CC(=O)CC[C@@H]4[C@H]3CC[C@@]21C [Norethindrone]	-0.462	-0.0403	-0.665	-0.306	-0.425	-0.487
OCC(O)CN1CCN(c2ccccc2)CC1 (racemic) [Dropropizine (R,S)]	-0.485	-0.821	-0.651	-0.914	-0.515	-0.59
COc1ccc(C(=O)NCc2cccnc2)cc1C(=O)NCc1cccnc1 [Picotamide monohydrate]	-0.303	-0.286	-0.472	-0.0549	-0.457	-0.612
CC(=O)Nc1c(I)c(C(=O)N[C@H]2C(O)O[C@H](CO)[C@@H](O)[C@@H]2O)c(I)c(N(C)C(C)=O)c1I (stereo partly drawn) [Metrizamide]	-0.495	-0.295	-0.527	-0.9	-0.561	-0.597
CCn1nc(C(=O)O)c(=O)c2cc3c(cc21)OCO3 [Cinoxacin]	-0.298	0.452	-0.393	-0.0614	-0.442	-0.322
CN1CCC(=C2c3ccccc3Sc3ccccc32)CC1 [Pimethixene maleate]	2.35	1.97	0.776	-0.782	1.82	0.962
CN(C)[C@@H]1C(O)=C(C(=O)NCNCCCC[C@H](N)C(=O)O)C(=O)[C@@]2(O)C(O)=C3C(=O)c4c(O)cccc4[C@@](C)(O)[C@H]3C[C@@H]12 [Lymecycline]	-0.193	0.509	0.136	0.267	-0.319	-0.559
Cc1cc(C(=O)NNCc2ccccc2)no1 [Isocarboxazid]	-0.549	-1.31	-0.396	-0.63	-0.553	-0.513
CN(CCCCCCCCCCN(C)C(=O)Oc1cccc([N+](C)(C)C)c1)C(=O)Oc1cccc([N+](C)(C)C)c1 [Demecarium bromide]	-0.223	-0.152	-0.139	-0.617	-0.179	-0.595
C[C@@H]1CCC[C@H](C)N1NC(=O)c1ccc(Cl)c(S(N)(=O)=O)c1 [Clopamide]	-0.569	-1.24	-0.626	-0.712	-0.503	-0.648
O=C(O)COC(=O)Cc1ccccc1Nc1c(Cl)cccc1Cl [Aceclofenac]	-0.449	-0.174	-0.423	-0.27	-0.383	-0.402
Cc1cccc(CN2CCN(C(c3ccccc3)c3ccc(Cl)cc3)CC2)c1 (stereo not drawn) [Meclozine dihydrochloride]	-0.277	-0.335	-0.336	-0.815	-0.233	-0.413
C=CC[N@@+]12CC[C@@]34c5ccccc5N5/C=C6/[C@H]7C[C@H]8[C@@]9(CC[N@@+]8(CC=C)C/C7=C/CO)c7ccccc7N(/C=C(/[C@@H](C[C@@H]31)/C(=C\CO)C2)[C@H]54)[C@@H]69 [Alcuronium chloride]	-0.441	-0.288	0.269	2.33	-0.417	-0.254
Cc1ccc(Cl)c(Nc2ccccc2C(=O)O)c1Cl [Meclofenamic acid sodium salt monohydrate]	-0.528	-0.676	-0.856	-0.416	-0.531	-0.606
CN(C)CCOC(C)(c1ccccc1)c1ccccn1 (stereo not drawn) [Doxylamine succinate]	-0.48	0.575	-0.578	-0.502	-0.488	-0.154
COc1cc(-c2ccc(=O)[nH]n2)ccc1OC(F)F [Zardaverine]	-0.319	0.0365	0.286	0.356	-0.298	-0.332
